Records with an inconclusive call do not appear. The source made the active and inactive calls. Calls follow the shape of the dose curve; as a rule, active = well fitted curve in either direction with a large enough effect (not every such curve was filed as active); inconclusive = small, poorly fitted or top-dose-only effect, or another doubt; inactive = flat fitted curve, though single readings scatter. Numbered stars: 1 amine (or outer) side, 2 acyl side, 3 side chain; on linkers, the order of the positions; unused ones are H or OH. Bridge positions count the residues as written; N and C are the ends. Square brackets hold non-standard residues; d marks the D form. Peptide text beside a SMILES is read from it. I, II: the chains in the order shown. Actinocin(9to1) = Cc1c2oc3c(C)ccc(C(=O)[*:1])c3nc-2c(C(=O)[*:2])c(N)c1=O; NMeV = CN[C@H](C(=O)O)C(C)C; Sar = CNCC(=O)O
Target: Mitogen-activated protein kinase 10 (Mus musculus) (UniProt Q61831)
Assay: JNK3 AlphaScreen Assay (AID 530);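 also: kinase came from lysate of stimulated human HepG2 cells; signal reports phosphorylation of biotinylated GST-cJun 1-79 at Ser73 with 10 µM ATP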
Details: JNK3 lysate, c-Jun phosphorylation; series mostly up to 25.6 µM; activity change, negative = inhibition: at the top concentration
Method in brief: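 qHTS format: compounds tested as titrations against IL-1beta/TNF-alpha-activated HepG2 lysate JNK3 with biotin-GST-cJun substrate and 10 uM ATP at room temperature. Loss of anti-phospho-cJun AlphaScreen signal indicates inhibition.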
% is scaled to controls: 0 for no effect and ±100 for the full control effect.

Structure (SMILES)	activity change, negative = inhibition	outcome
COc1ccc(CCN2CCC(Nc3nc4ccccc4n3Cc3ccc(F)cc3)CC2)cc1	-0.991% (inactive)	
O=c1ccc2ccccc2o1	16.2% [at 57.1 µM] (inactive)	
CC/C(=C(/CC)c1ccc(O)cc1)c1ccc(O)cc1	0.235% [at 57.1 µM] (inactive)	
CCn1cc(C(=O)O)c(=O)c2cnc(N3CCCC3)nc21	-7.38% (inactive)	
COc1cccc2c1C(=O)c1c(O)c3c(c(O)c1C2=O)C[C@@](O)(C(=O)CO)C[C@@H]3O[C@H]1C[C@H](N)[C@H](O)[C@H](C)O1	5.74% [at 57.1 µM] (inactive)	
Cc1c2oc3c(C)ccc(C(=O)N[C@@H]4C(=O)N[C@H](C(C)C)C(=O)N5CCC[C@H]5C(=O)N(C)CC(=O)N(C)[C@@H](C(C)C)C(=O)O[C@@H]4C)c3nc-2c(C(=O)N[C@@H]2C(=O)N[C@H](C(C)C)C(=O)N3CCC[C@H]3C(=O)N(C)CC(=O)N(C)[C@@H](C(C)C)C(=O)O[C@@H]2C)c(N)c1=O (I: T[dV]P[Sar][NMeV] / II: T[dV]P[Sar][NMeV]; ester I:1-I:C, II:1-II:C; linker I:N-II:N via Actinocin(9to1))	-9.06% [at 57.1 µM] (inactive)	
O=C1OC(c2ccc(O)cc2)(c2ccc(O)cc2)c2ccccc21	-12.6% [at 57.1 µM] (inactive)	
CCCCOc1ccc(OCCCN2CCOCC2)cc1	7.43% (inactive)	
O=C(O)CCCCC(=O)O	-16% [at 57.1 µM] (inactive)	
COC1=CC(=O)C[C@@H](C)[C@]12Oc1c(Cl)c(OC)cc(OC)c1C2=O	17.8% [at 57.1 µM] (inactive)	
CN1CCC(=C2c3ccccc3Sc3ccccc32)CC1	-5.54% (inactive)	
CN(C)/N=N/c1nc[nH]c1C(N)=O	-13.3% [at 57.1 µM] (inactive)	
CNCC[C@@H](Oc1ccccc1C)c1ccccc1	12.4% [at 57.1 µM] (inactive)	
NC(=NCCCCCCN=C(N)/N=C(\N)Nc1ccc(Cl)cc1)/N=C(\N)Nc1ccc(Cl)cc1		inactive
